Compound activity: PubChem, National Center for Advancing Translational Sciences (NCATS)
Pol iota inh = DNA polymerase iota (human) inhibition; Q9UNA4; Pol iota fluorescent replication assay, 10 min; Potency, µM (titrated, usually from 115 µM), actives largely listed as inhibitors; 1% of 390,000 active
Target sequence (Q9UNA4 whole entry, looked up): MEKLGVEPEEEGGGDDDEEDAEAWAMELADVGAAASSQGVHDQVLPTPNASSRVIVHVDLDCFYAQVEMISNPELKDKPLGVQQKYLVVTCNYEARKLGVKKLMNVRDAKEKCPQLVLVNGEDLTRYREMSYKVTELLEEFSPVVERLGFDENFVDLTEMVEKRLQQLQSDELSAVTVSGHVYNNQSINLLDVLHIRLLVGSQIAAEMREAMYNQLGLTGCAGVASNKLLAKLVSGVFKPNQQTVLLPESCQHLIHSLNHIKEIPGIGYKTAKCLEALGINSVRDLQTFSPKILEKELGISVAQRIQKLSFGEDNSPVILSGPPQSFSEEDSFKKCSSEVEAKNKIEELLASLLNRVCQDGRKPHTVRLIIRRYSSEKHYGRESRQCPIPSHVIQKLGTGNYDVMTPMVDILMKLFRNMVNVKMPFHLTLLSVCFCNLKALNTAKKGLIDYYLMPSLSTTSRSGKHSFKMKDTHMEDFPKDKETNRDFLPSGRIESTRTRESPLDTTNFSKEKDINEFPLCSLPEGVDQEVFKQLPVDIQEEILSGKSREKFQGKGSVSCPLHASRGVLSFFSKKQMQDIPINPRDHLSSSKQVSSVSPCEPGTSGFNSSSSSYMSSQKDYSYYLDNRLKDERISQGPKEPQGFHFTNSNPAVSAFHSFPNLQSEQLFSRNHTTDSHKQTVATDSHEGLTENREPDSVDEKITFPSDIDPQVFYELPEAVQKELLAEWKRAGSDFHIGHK
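Fluorescent replication assay read twice, at 0 min and 10 min after adding 50 nM (final) substrate. Enzyme (10 nM) and compounds were first incubated 15 min at room temperature; enzyme-free buffer wells were negative controls.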
POLK inh = blocks human DNA polymerase kappa activity. Q9UBT6. purified Pol kappa, fluorescent DNA synthesis assay, 10 min. Potency, µM (doses to about 107 µM), hits mostly inhibitors. 0.53% of 400,000 active
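First, compounds were pin-transferred onto 10 nM Pol kappa. After 15 min at room temperature, substrate was added to 50 nM final. Fluorescence was then measured kinetically at 0 and 10 min.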
POLB inh = inhibitors of human DNA polymerase beta | P06746 | Pol beta primer extension/strand displacement, fluorescence kinetic | Potency, µM (highest dose often 114 µM), usual class: inhibitors | 1.3% of 340,000 active | AID 485314
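Preincubation: enzyme (10 nM) with compound, 15 min, RT. Reaction: substrate added to 50 nM final. Reads: 0 and 10 min. Analysis: normalized, Hill fit.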
APE1 inh = APE1 (human) endonuclease inhibition. P27695. recombinant APE1, TAMRA/BHQ-2 abasic DNA cleavage fluorescence. Potency, µM (doses to about 65.8 µM), hits mostly inhibitors. 0.35% of 350,000 active; also: nearly all actives have a fitted effect of over 55% in size
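Endonuclease cleavage of a quenched abasic-site DNA duplex (50 nM) by APE1 (0.75 nM) was tracked by TAMRA dequenching. Compounds were preincubated with enzyme 15 min at room temperature; data normalized to buffer-only and DMSO wells plus NSC13755 control.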
POLH inh = DNA polymerase eta (human) inhibition | Q9Y253 | AID 588591 | recombinant Pol eta, fluorescent DNA replication assay | Potency, µM (top dose mostly 114 µM), most hits filed as inhibitors | 1.2% of 390,000 active
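Fluorescent replication assay: 50 nM final substrate added after a 15 min room-temperature compound preincubation with 10 nM enzyme. Signal taken at 0 min and again at 10 min.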
GLS inh = blocks human kidney-isoform glutaminase activity; 0.21% of 410,000 active; GLS enzymatic activity, qHTS titration; Potency, µM (series often up to 45.5 µM), actives largely listed as inhibitors; O94925; AID 624170
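hKGA in 45 mM KH2PO4 (pH 8.2), 0.02% Tween-20 with compound, then 1mM L-Glutamine (stock as added) plus glutamate oxidase/HRP/Amplex red coupling mix. Fluorescence read initially and after 30 min at RT; signal change reflects glutamate formation.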
PGK validate = TbPGK inhibition, hit validation; shares compounds with POLK inh; 79% of 500 active; Potency, µM (series often up to 57.5 µM), usual class: inhibitors; TbPGK coupled GAPDH assay, Kinase-Glo luminescence; AID 686980; also: nearly all actives have a fitted effect of over 65% in size
Pol iota confirm = Confirm cherry-picked inhibitors of human polymerase iota. shares compounds with POLK inh. Pol iota primer extension, TAMRA/BHQ fluorescence. Potency, µM, actives largely listed as inhibitors. 77% of 1,500 active
Each line names hits and unclear results; the compound was inactive in the other large screens (follow-up assays come after a bar, where shown). This is a sample that favours compounds with a hit; in the whole collection about 2.4% have one here. Calls follow the shape of the dose curve; as a rule, active = well fitted curve in the direction sought with a large enough effect; inconclusive = small, poorly fitted or top-dose-only effect, or another doubt; inactive = no such curve, though single readings can be large; an effect the other way counts as inactive or inconclusive.

O=C(CSc1nnc2n(C3CCCC3)c(=O)c3ccccc3n12)N1CCCCCC1	none
Cc1cnc2c(c1)C(=O)c1ccccc1-2	none
CN(C)c1ccc(N=Nc2nc3ccccc3n2C)cc1	none | PGK validate 4.6µM
Cc1noc(NS(=O)(=O)c2ccc(NC(=O)CCN3C(=O)c4ccccc4C3=O)cc2)c1C	none
Cc1ccc(C=Nc2ccccc2C(N)=O)o1	none
COc1ccc(NC(=O)c2ccc(COc3ccccc3)o2)c(OC)c1	none
CCC(=O)c1ccc(OCC(O)CN(CCc2ccccc2)Cc2ccccc2)cc1 (stereo unspecified)	Pol iota inh inconclusive
O=C(c1coc(=O)c(Br)c1)N1CCOCC1	Pol iota inh inconclusive, POLK inh inconclusive, POLB inh 6.3µM, APE1 inh 13µM, POLH inh 10µM, GLS inh inconclusive | PGK validate 29µM
Cc1ccccc1CNC(=O)C1CCN(c2nnc(-n3c(C)ccc3C)s2)CC1	none (no result: APE1 inh, POLH inh)
O=C(CN1C(=O)c2ccccc2C1=O)NCc1ccc(N2CCOCC2)cc1	APE1 inh inconclusive
NC(=O)NC(=O)COC(=O)c1ccc2noc(-c3ccccc3)c2c1	none
O=C(CNC(=O)c1ccc(S(=O)(=O)N2CCCCC2)cc1)N/N=C/c1ccco1	Pol iota inh inconclusive | Pol iota confirm 12
COc1ccc(-c2csc(C(NC(C)=O)c3ccc(F)c(F)c3)n2)cn1 (stereo unspecified)	none (no result: Pol iota inh, POLK inh, POLB inh, APE1 inh, POLH inh)
COc1ccc(C(=O)O/N=C(/C)c2cccs2)cc1	none | PGK validate 5.8µM
O=C(c1ccc(=O)oc1)N1CCOCC1	Pol iota inh inconclusive, POLK inh 50µM, POLB inh 5µM, APE1 inh 14µM, POLH inh 1.8µM, GLS inh 11µM | PGK validate 4.1µM
Cc1nc2sc(-c3ccccc3)cc2c(=O)n1N	none | PGK validate 16µM
Cc1[nH]c(C)c(S(=O)(=O)NCc2ccccc2Cl)c1C(=O)N1CCCC1	none
CCOc1ccc(Cl)cc1C(c1c(C)[nH][nH]c1=O)c1c(C)[nH][nH]c1=O	Pol iota inh inconclusive
COc1ccc2[nH]c3c(C)c4ccncc4c(C)c3c2c1	Pol iota inh 3.5µM, POLK inh 50µM, POLB inh 1.3µM, APE1 inh 7.9µM, POLH inh inconclusive | Pol iota confirm 7.5
O=c1c2ccccc2nc(-c2ccoc2)n1CCc1ccccc1	none
CN(C)c1ccc(Nc2nc(N)c3ccccc3n2)cc1	none | PGK validate 13µM
C/C=C\C=C/C(=O)Nc1cccc(C2=NOC3(C2)C[C@H](C(N)=O)N(C(=O)c2ccc(OC)cc2)C3)c1 (stereo partly specified)	Pol iota inh 25µM, POLK inh inconclusive, POLH inh 20µM | Pol iota confirm inconclusive
COc1cccc(/C=N/Nc2ccc(C(=O)O)cc2)c1O	none
COc1ccc(Cn2c(-c3ccco3)nc3c(c(=O)c4ccccc4n3C)c2=O)cc1	POLB inh inconclusive
COc1ccccc1CCNC(=O)c1cc(-c2ccncc2)nc2ccc(Br)cc12	POLH inh 45µM | Pol iota confirm inconclusive
O=C(COC(=O)c1ccc(Br)o1)NCc1ccc2c(c1)OCO2	none (no result: POLB inh)
O=C(COC(=O)/C=C/c1ccco1)Nc1cc(S(=O)(=O)N2CCOCC2)ccc1Cl	Pol iota inh 50µM, POLK inh inconclusive, APE1 inh inconclusive, POLH inh inconclusive (no result: POLB inh) | PGK validate inconclusive
O=S(=O)(O)c1ccc(N=Nc2ccccc2)cc1	POLB inh inconclusive
COc1cccc(C=Nc2ccc(C)c(F)c2)c1O	none
O=C(O)c1cn(C2CC2)c2cc(N3CCN(S(=O)(=O)c4ccc5c(c4)OCCO5)CC3)c(F)cc2c1=O	POLH inh 79µM | Pol iota confirm 27
CCN(CC)CCCNc1nc2cc(OC)c(OC)cc2c2nc(-c3cccnc3)nn12	Pol iota inh inconclusive, POLK inh inconclusive, POLB inh 8.9µM, APE1 inh inconclusive, POLH inh inconclusive | Pol iota confirm 42
Cn1c(N=Nc2ccccc2)nc2ccccc21	none | PGK validate 13µM
COc1ccc(C(=O)O/N=C(\N)c2ccccc2)cc1	none | PGK validate 8.2µM
CCCCNc1cc(NC2CCCCC2)c2c3c(onc13)-c1ccccc1C2=O	Pol iota inh inconclusive, POLB inh inconclusive, POLH inh 71µM (no result: APE1 inh) | Pol iota confirm 60
COc1ccc(C(C)C)cc1-c1cc(C(=O)NCc2cccc(C(F)(F)F)c2)[nH]n1	none (no result: Pol iota inh, POLK inh, POLB inh, APE1 inh, POLH inh)
CCOC(=O)C1CCCN(C2CCN(Cc3nc(Cc4ccccc4)no3)CC2)C1 (stereo unspecified)	none
COc1ccccc1CCNC(=O)C1CCN(c2nnc(C)c3c(C)n(-c4ccc(C)cc4)nc23)CC1	GLS inh inconclusive
COCCNC(=O)/C(C#N)=C/c1ccc(O)cc1	none | PGK validate 16µM
COc1ccc(-c2ccc(SC)nn2)cc1	none | PGK validate 9.2µM
C/C(=N\NC(=O)C(O)c1ccccc1)c1ccc(C)s1 (stereo unspecified)	none (no result: POLB inh, APE1 inh)
CCCOc1ccc(/C=C/c2[nH]c(=O)[nH]c(=O)c2[N+](=O)[O-])cc1OCC	none
CCN(CC)CCCNc1nc2cc(OC)c(OC)cc2c2nc(-c3ccccc3)nn12	Pol iota inh 7.9µM, POLK inh inconclusive, POLB inh 11µM, APE1 inh inconclusive, POLH inh inconclusive | Pol iota confirm 38
Cc1cc(=O)[nH]c(N/N=C/c2ccc(OC(=O)c3ccco3)cc2)n1	POLH inh 50µM | Pol iota confirm inconclusive
COc1ccc2nc3cc(Cl)ccc3c(Nc3ccc(O)c(CN4CCN(C)CC4)c3)c2c1	Pol iota inh inconclusive, POLK inh 79µM, POLH inh inconclusive (no result: POLB inh, APE1 inh) | Pol iota confirm inconclusive
Cn1cc(CCNC(=O)C2CCC(=O)N(CCc3ccc(Cl)cc3)C2)cn1 (stereo unspecified)	none
O=C(c1ccco1)N1CCN(Cc2nc(-c3cccs3)no2)CC1	none
COc1cccc(NC(=O)c2cc(-c3ccco3)nc3ccccc23)c1	Pol iota inh inconclusive, POLK inh inconclusive, POLH inh inconclusive (no result: POLB inh, APE1 inh)
CN(C)C(CNC(=O)c1ccc([N+](=O)[O-])cc1Cl)c1ccco1 (stereo unspecified)	none
COc1ccc2cc(C(C)C(=O)N3CCC(C)CC3)ccc2c1 (stereo unspecified)	POLB inh inconclusive
Cc1cccn2c(=O)c3cc(S(=O)(=O)c4ccccc4)c(=N)n(Cc4ccc(F)cc4)c3nc12	none
O=S(=O)(c1ccc2c(c1)N(Cc1ccc(Cl)cc1)C1CCCN21)N1CCOCC1 (stereo unspecified)	none
CCCCNS(=O)(=O)c1ccc2nc(NC(=O)c3cccnc3)sc2c1	POLH inh 50µM (no result: APE1 inh) | PGK validate inconclusive
